{"source": "PubChem BioAssay AID624273", "about": "(Broad Institute, 2012)", "note": "In all, about 1,000 compounds went through this assay and about 230 (23%) were called active. Not shown: some 1% with an inconclusive outcome. How the calls were made is not given here. The list shows a part of the results. A call without a number means that no potency is given here. Potency and affinity values are given separately."}
{"molecular_target": "Long-chain-fatty-acid--AMP ligase FadD28 (Mycobacterium tuberculosis (strain ATCC 25618 / H37Rv)) (UniProt P9WQ59)", "sequence (P9WQ59 whole entry, looked up)": "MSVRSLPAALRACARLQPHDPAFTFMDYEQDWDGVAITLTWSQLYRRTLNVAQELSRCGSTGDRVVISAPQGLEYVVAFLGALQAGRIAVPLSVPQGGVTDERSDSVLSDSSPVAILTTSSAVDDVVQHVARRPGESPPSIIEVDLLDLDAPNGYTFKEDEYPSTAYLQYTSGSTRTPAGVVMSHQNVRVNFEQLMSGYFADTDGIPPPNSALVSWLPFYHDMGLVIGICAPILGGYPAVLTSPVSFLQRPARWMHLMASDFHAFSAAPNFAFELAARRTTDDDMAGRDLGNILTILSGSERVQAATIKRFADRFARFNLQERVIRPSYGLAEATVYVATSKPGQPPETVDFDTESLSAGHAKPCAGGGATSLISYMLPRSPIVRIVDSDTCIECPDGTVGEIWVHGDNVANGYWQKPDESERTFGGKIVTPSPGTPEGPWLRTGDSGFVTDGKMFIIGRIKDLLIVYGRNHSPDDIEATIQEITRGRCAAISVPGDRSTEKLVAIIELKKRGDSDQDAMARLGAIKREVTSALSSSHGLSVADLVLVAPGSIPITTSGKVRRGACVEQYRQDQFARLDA", "experiment": "inhibitors of FadD28 bisubstrate probe binding, dose response, biochemical, fluorescence polarization, cherry-pick (AID 624273)", "settings": "series mostly up to 50 µM"}
{"smiles": "O=C(c1cc2cc(F)ccc2[nH]1)N1CCc2ccccc2C1", "outcome": "inactive"}
{"smiles": "COc1ccc(NC(=O)c2ccccc2NS(C)(=O)=O)cc1OC", "outcome": "inactive"}
{"smiles": "COc1ccc(-c2coc3c(C(=O)Nc4cccc(C(C)=O)c4)cccc23)c(C)c1", "outcome": "inactive"}
{"smiles": "CCN(CC(=O)Nc1c(F)cccc1F)C(=O)Cc1ccccc1", "outcome": "inactive"}
{"smiles": "N#CC1=C(N)OC2=C(C(=O)CCC2)C1c1cc2c(cc1Cl)OCO2", "note": "(centres undefined)", "outcome": "inactive"}
{"smiles": "COc1ccc(-c2coc3cc(O[C@@H]4O[C@H](CO)[C@@H](O)[C@H](O)[C@H]4O)ccc3c2=O)cc1", "outcome": "inactive"}
{"smiles": "Cc1ccc(OCc2n[nH]c(=S)n2-c2ccc(Br)cc2)cc1", "outcome": "inactive"}
{"smiles": "Cc1ccc2c(c1)N(C(=O)NC1CCCCC1)C(C)(C)CC2C", "note": "(centres undefined)", "outcome": "inactive"}
{"smiles": "O=C(Nc1ccc(NC(=O)c2cc([N+](=O)[O-])ccc2N2CCOCC2)cc1)c1cccs1", "outcome": "inactive"}
{"smiles": "Cc1ccc(C(=O)N2CCCC2)cc1S(=O)(=O)N1CCOCC1", "outcome": "inactive"}
{"smiles": "COc1cc([N+](=O)[O-])ccc1NC(=S)NC(=O)CC(C)(C)C", "outcome": "inactive"}
{"smiles": "COc1ccc(-n2nnnc2SCC(=O)Nc2ccccc2N2CCOCC2)cc1OC", "outcome": "inactive"}
{"smiles": "Cc1cc(NCC(=O)Nc2ccc(C)c(S(=O)(=O)N3CCOCC3)c2)ccc1Br", "outcome": "inactive"}
{"smiles": "Cc1ccc(NC(=O)COC(=O)c2cccc(OC(F)F)c2)cc1S(=O)(=O)N1CCCCC1", "outcome": "inactive"}
{"smiles": "COc1ccc(S(=O)(=O)N2CCCCCC2)cc1NC(=O)c1ccccc1S(C)(=O)=O", "outcome": "inactive"}
{"smiles": "O=C(c1cc(COc2ccc3c(c2)CCCC3)on1)N1CCCC1", "outcome": "inactive"}
{"smiles": "O=C(c1cccc(C(F)(F)F)c1)N1CCN(CCc2ccccc2)CC1", "outcome": "inactive"}
{"smiles": "Cc1[nH]n(-c2ccc(Cl)cc2)c(=O)c1C=Nc1ccc(S(=O)(=O)N2CCOCC2)cc1", "outcome": "inactive"}
{"smiles": "O=C(Cn1cc(S(=O)(=O)Cc2cccc([N+](=O)[O-])c2)c2ccccc21)N1CCOCC1", "outcome": "inactive"}
{"smiles": "COC(=O)c1cc(S(=O)(=O)Nc2ccsc2C(=O)OC)oc1C", "outcome": "inactive"}
{"smiles": "Cc1nnc(SCC(=O)Nc2ccc(F)cc2)n(N)c1=O", "outcome": "inactive"}
{"smiles": "O=C1/C(=C/c2ccco2)SC(=S)N1CCC(=O)N1CCCCC1CCO", "note": "(centres undefined)", "outcome": "inactive"}
{"smiles": "N#Cc1ccccc1NC(=O)CNc1ccc(Cl)c(C(F)(F)F)c1", "outcome": "inactive"}
{"smiles": "COc1cc2c(cc1OC)C(=O)C(Br)CC2", "note": "(centres undefined)", "outcome": "inactive"}
{"smiles": "O=C(O)CSC(C(=O)Nc1ccc(C(F)(F)F)cc1)c1ccccc1", "note": "(centres undefined)", "outcome": "inactive"}
{"smiles": "COCc1[nH][nH]c(=O)c1C=Nc1ccc(C(F)(F)F)cc1", "outcome": "inactive"}
{"smiles": "NS(=O)(=O)c1ccc(NC(=O)c2ccc3c(c2)OCO3)cc1", "outcome": "inactive"}
{"smiles": "Cc1nonc1C(=O)N/N=C/c1ccc([N+](=O)[O-])o1", "outcome": "inactive"}
{"smiles": "COC(=O)[C@]1(Cc2ccccc2)N[C@H](CN(C)S(=O)(=O)c2ccc(-c3ccccc3)cc2)[C@@H]2C(=O)N(C)C(=O)[C@@H]21", "outcome": "inactive"}
{"smiles": "COc1cccc(CN(C)C(=O)CC2C(=O)NCCN2C2Cc3ccccc3C2)c1", "note": "(centres undefined)", "outcome": "inactive"}
{"smiles": "COc1cc(/C=C/c2ccc3cccc(O)c3n2)cc(OC)c1OC", "outcome": "inactive"}
{"smiles": "Cc1ccn2c(Nc3ccccc3C)c(-c3ccccn3)nc2c1", "outcome": "inactive"}
{"smiles": "Cc1nn(Cc2ccc(F)cc2)c2sc(C(=O)Nc3ccccc3N3CCOCC3)cc12", "outcome": "inactive"}
{"smiles": "O=C1CCCC(=NNC(=O)c2cc3ccccc3cc2O)C1", "outcome": "inactive"}
{"smiles": "O=C(O)CCC(=O)Nc1ccc(C(=O)OCC(=O)c2ccc(Cl)cc2)cc1", "outcome": "inactive"}
{"smiles": "O=C(Nc1cccc([N+](=O)[O-])c1)NC1CCCCCCC1", "outcome": "inactive"}
{"smiles": "Cn1nc(CC(=O)NC2CCCCCCCCCCC2)c2ccccc2c1=O", "outcome": "inactive"}
{"smiles": "FC(F)Sc1ccc(NC(=S)NCc2ccccc2)cc1", "outcome": "inactive"}
{"smiles": "O=C(COC(=O)c1nc(Cl)ccc1Cl)NCc1ccccc1", "outcome": "inactive"}
{"smiles": "CCCC(C(=O)NCCC(C)C)N(Cc1ccccc1)C(=O)c1snc(C(N)=O)c1N", "note": "(centres undefined)", "outcome": "inactive"}
{"smiles": "O=S(=O)(CCN1CCN(c2ccccc2O)CC1)c1cc(Cl)ccc1Cl", "outcome": "inactive"}
{"smiles": "COc1ccc(NC(=O)Nc2ccc3c(c2)C(=O)N([C@@H](C)CO)C[C@@H](C)[C@@H](CN(C)S(=O)(=O)c2cccs2)O3)cc1", "outcome": "inactive"}
{"smiles": "CCN(CC)c1ccc(NC(=O)Nc2ccc(C(C)=O)cc2)cc1", "outcome": "inactive"}
{"smiles": "O=C(NN=Cc1ccc(N(CCCl)CCCl)cc1)c1cccnc1", "outcome": "inactive"}
{"smiles": "COc1ccc(Cl)cc1C(=O)Nn1c(-c2cccs2)nc2ccccc2c1=O", "outcome": "inactive"}
{"smiles": "O=C(Nc1ccc(F)cc1F)NC1CCCCCCC1", "outcome": "inactive"}
{"smiles": "CCOc1ccc(NC(=O)Cn2sc3nc(C)cc(C)c3c2=O)cc1", "outcome": "inactive"}
{"smiles": "CCOc1ccc(N=C2SC(C(=O)Nc3ccccc3C#N)C(N)=C2C(=O)Nc2ccc(Cl)cc2)cc1", "note": "(centres undefined)", "outcome": "inactive"}
{"smiles": "c1ccc(-c2cc(-c3ccccc3)on2)cc1", "outcome": "inactive"}
{"smiles": "N#Cc1ccc(NCCc2ccccn2)c([N+](=O)[O-])c1", "outcome": "inactive"}
{"smiles": "CCCCC(=O)Nc1cc([N+](=O)[O-])ccc1Cl", "outcome": "inactive"}
{"smiles": "CCS(=O)(=O)c1ncc(Cl)c(C(=O)Nc2ccc(S(=O)(=O)N3CCC(C)CC3)cc2)n1", "outcome": "inactive"}
{"smiles": "CC12CCC(C(=O)NCCCn3ccnc3)(OC1=O)C2(C)C", "note": "(centres undefined)", "outcome": "inactive"}
{"smiles": "c1ccc2cc(OCCCn3ccnc3)ccc2c1", "outcome": "inactive"}
{"smiles": "Cc1nn(CC(=O)NCc2ccco2)c(C)c1[N+](=O)[O-]", "outcome": "inactive"}
{"smiles": "CC(C)(C)c1ccc(Cn2nnc3c(=O)[nH]c(C4CCCN(C(=O)c5cccs5)C4)nc32)cc1", "note": "(centres undefined)", "outcome": "inactive"}
{"smiles": "COc1ccc(N=C2NC(=O)/C(=C\\C=C\\c3ccco3)S2)cc1", "outcome": "inactive"}
{"smiles": "CCc1cccc2c(C(=O)COC(=O)[C@@H]3CC(O)CN3S(=O)(=O)c3ccccc3[N+](=O)[O-])c[nH]c12", "note": "(some centres undefined)", "outcome": "inactive"}
{"smiles": "CCc1cccc2c(C(=O)COC(=O)c3ccccc3)c[nH]c12", "outcome": "inactive"}
{"smiles": "COc1ccc(C(C)=O)cc1COC(=O)c1cnc(C)cn1", "outcome": "inactive"}
{"smiles": "CCN(C(=O)c1cc(OC)c(OC)c(OC)c1)C1CCCCC1", "outcome": "inactive"}
{"smiles": "O=C(c1cc2cc(Br)ccc2oc1=O)N1CCCC1", "outcome": "inactive"}
{"smiles": "CC(C)CCOc1ccc(C(=O)N2CCCC2C(=O)O)cc1", "note": "(centres undefined)", "outcome": "inactive"}
{"smiles": "C[C@@H]1CN([C@H](C)CO)C(=O)c2cc(NC(=O)Nc3ccc(C(F)(F)F)cc3)ccc2O[C@H]1CN(C)S(=O)(=O)c1cccs1", "outcome": "inactive"}
{"smiles": "Cc1ccc(S(=O)(=O)Nc2ccc(O)c3ccccc23)c(C)c1", "outcome": "inactive"}
{"smiles": "Cc1noc(/C=C/N(C)C)c1S(=O)(=O)N1CCCC(C(=O)NC2CCCCC2C)C1", "note": "(centres undefined)", "outcome": "inactive"}
{"smiles": "CCOC(=O)c1cccc(P(=O)(C(C)(C)C)C(C)(C)C)c1", "outcome": "inactive"}
{"smiles": "C=CC(COCc1ccccc1)N(C(=O)OC(C)(C)C)S(=O)(=O)c1ccccc1Br", "note": "(centres undefined)", "outcome": "inactive"}
{"smiles": "C=CCC12C=C(OC)C(=O)OC(OC)(C1O)[C@H](c1ccc3c(c1)OCO3)[C@H]2C", "note": "(some centres undefined)", "outcome": "inactive"}
{"smiles": "CCC1(CC)NC(=O)N(CC(=O)Nc2ccc(OCc3ccccc3)cc2)C1=O", "outcome": "inactive"}
{"smiles": "Cc1ccc(S(=O)(=O)NCC(=O)OCC(=O)N2CCN(C(=O)c3ccco3)CC2)cc1C", "outcome": "inactive"}
{"smiles": "CCc1cc(C(=O)O)c(NC(=O)C(c2ccccc2)c2ccccc2)s1", "outcome": "inactive"}
{"smiles": "CN1c2ccsc2C(O)=C(C(=S)Nc2ccc(F)c(Cl)c2)S1(=O)=O", "outcome": "inactive"}
{"smiles": "CC1(C)Cc2ccccc2C(=NCCCC(=O)O)N1", "outcome": "inactive"}
{"smiles": "Oc1c(Cl)cc(Cl)cc1/C=N/NC(=S)NC1CC2C=CC1C2", "note": "(centres undefined)", "outcome": "inactive"}
{"smiles": "CCCSc1ncc(Cl)c(C(=O)Nc2ccc(S(=O)(=O)N3CC(C)OC(C)C3)cc2)n1", "note": "(centres undefined)", "outcome": "inactive"}
{"smiles": "C=CCC[C@@H](Cc1ccc(F)cc1)C(=O)OC[C@@H](NC(=O)[C@@H](CC=C)CC(=O)N(CCO)Cc1ccccc1)c1ccccc1", "outcome": "inactive"}
{"smiles": "O=C(Nc1ccccc1F)NC1CCCCCCC1", "outcome": "inactive"}
{"smiles": "COC(=O)CN(c1ccc(OC)cc1)S(=O)(=O)c1ccc(OC)c(OC)c1", "outcome": "inactive"}
{"smiles": "COC(=O)C1=C(c2ccc3ccccc3c2)C[C@@H]2CC[C@H]1N2C(=O)N1CCC(O)CC1", "outcome": "inactive"}
{"smiles": "N=c1c(C(=O)NCc2ccco2)cc2c(=O)n3ccccc3nc2n1Cc1ccccc1", "outcome": "inactive"}
{"smiles": "COC(=O)CCC(=O)N1CCCC(CO)(Cc2ccccc2F)C1", "note": "(centres undefined)", "outcome": "inactive"}
{"smiles": "O=C(O)C1Sc2[nH]c(=O)sc2C2c3ccc(O)cc3OC(=O)C12", "note": "(centres undefined)", "outcome": "inactive"}
{"smiles": "O=C(NC(NC(=S)Nc1c(Cl)cccc1Cl)C(Cl)(Cl)Cl)OCc1ccccc1", "note": "(centres undefined)", "outcome": "inactive"}
